Laboratory results as given in PubChem BioAssay.
Calls of active or inactive are those of the source.

Experiments:
[1] = binders of probe aFSTL3 on microarray, primary screen, stem cell growth factor project, biochemical, small-molecule microarray, fluorescence 635/667 (AID 1064); settings: higher = more signal;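 note: measures binding of the biotinylated anti-FSTL3 antibody to printed compounds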
[2] = binders from COS7 lysate, DM2A8 probe, primary screen, torsin A project, cell lysate, small-molecule microarray, fluorescence 635/667 (AID 1065); settings: higher = more signal, COS7 lysate expressing mutant human TOR1A
[3] = binders of probe aFGF2 on microarray, primary screen, stem cell growth factor project, biochemical, small-molecule microarray, fluorescence 635/667 (AID 1067); settings: higher = more signal;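 note: measures binding of biotinylated aFGF2 protein to printed compounds on slides; z-score merges feature fluorescence and signal-to-noise across triplicate slides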
[4] = binders of probe aFGF10 on microarray, primary screen, stem cell growth factor project, biochemical, small-molecule microarray, fluorescence 635/667 (AID 1071); settings: higher = more signal;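 note: score merges 667 nm spot intensity and signal to noise from triplicate slides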
[5] = target: Neurogenic locus notch homolog protein 2 (Homo sapiens) (UniProt Q04721); assay: Notch2 binders on small-molecule microarrays, primary screen, biochemical, small-molecule microarray, 635 nm fluorescence, stem cell growth factors (AID 1073); settings: Notch2 binding, higher = more signal
Chain of Neurogenic locus notch homolog protein 2 (Homo sapiens) (Q04721 whole entry, looked up, canonical isoform): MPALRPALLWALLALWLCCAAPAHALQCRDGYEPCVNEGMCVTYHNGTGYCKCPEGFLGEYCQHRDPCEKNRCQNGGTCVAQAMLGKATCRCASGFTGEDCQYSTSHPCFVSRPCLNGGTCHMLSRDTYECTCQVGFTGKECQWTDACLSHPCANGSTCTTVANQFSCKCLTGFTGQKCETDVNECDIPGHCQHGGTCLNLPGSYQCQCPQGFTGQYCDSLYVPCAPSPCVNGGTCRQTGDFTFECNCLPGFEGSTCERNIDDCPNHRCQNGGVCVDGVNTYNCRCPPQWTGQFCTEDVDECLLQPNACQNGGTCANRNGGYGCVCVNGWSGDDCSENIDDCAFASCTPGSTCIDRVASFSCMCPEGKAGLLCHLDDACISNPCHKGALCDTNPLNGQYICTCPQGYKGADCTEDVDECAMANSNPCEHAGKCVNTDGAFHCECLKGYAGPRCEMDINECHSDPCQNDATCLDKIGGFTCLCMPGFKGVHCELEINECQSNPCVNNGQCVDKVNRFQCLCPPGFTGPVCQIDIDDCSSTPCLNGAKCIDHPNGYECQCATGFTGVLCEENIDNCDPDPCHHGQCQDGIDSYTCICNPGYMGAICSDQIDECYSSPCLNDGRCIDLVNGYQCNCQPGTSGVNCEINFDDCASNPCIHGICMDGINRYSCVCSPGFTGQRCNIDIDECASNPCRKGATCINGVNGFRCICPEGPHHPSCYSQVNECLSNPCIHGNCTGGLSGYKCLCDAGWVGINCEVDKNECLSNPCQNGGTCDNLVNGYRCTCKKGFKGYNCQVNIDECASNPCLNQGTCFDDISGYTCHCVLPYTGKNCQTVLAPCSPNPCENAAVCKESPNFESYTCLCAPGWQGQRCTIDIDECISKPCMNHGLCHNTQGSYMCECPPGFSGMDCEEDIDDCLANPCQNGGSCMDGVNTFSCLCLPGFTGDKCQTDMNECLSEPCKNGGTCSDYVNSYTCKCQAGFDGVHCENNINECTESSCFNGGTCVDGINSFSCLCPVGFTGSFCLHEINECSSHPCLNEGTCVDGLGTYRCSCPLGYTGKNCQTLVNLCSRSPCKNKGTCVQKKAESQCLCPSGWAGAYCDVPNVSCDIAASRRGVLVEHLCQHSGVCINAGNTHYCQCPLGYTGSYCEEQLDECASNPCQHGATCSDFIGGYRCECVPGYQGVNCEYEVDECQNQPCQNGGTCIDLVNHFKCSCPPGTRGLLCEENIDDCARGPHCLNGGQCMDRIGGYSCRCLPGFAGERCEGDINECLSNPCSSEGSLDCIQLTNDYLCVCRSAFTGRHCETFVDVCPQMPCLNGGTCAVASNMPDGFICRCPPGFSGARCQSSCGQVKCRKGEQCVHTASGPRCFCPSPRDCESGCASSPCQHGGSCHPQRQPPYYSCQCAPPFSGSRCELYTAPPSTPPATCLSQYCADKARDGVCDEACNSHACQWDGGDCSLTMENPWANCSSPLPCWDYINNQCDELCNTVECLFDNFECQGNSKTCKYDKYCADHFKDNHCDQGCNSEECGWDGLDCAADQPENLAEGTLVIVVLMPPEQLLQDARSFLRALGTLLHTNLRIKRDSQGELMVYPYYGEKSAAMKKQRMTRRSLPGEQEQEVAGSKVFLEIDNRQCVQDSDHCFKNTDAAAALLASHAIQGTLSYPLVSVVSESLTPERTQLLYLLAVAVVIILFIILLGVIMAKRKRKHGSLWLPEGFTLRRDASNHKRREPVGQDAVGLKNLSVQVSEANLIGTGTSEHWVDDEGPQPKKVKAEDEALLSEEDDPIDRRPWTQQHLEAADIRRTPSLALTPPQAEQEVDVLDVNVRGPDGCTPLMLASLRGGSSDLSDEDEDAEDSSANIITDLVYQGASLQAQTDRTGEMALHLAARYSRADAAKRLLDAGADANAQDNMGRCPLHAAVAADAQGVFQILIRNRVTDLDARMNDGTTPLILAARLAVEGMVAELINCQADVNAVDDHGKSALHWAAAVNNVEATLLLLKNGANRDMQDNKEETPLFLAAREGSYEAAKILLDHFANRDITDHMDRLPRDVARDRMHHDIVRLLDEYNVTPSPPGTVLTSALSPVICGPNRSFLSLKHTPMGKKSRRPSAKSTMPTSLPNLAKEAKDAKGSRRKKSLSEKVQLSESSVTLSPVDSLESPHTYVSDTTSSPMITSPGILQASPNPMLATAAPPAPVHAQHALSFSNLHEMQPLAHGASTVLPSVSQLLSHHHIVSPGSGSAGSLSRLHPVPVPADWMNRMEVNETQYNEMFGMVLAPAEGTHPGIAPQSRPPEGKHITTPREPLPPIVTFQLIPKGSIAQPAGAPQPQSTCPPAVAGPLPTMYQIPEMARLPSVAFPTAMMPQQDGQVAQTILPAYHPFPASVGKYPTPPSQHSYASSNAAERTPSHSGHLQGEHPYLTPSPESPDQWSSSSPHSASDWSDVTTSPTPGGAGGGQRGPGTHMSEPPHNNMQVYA

[6] = target: Pro-neuregulin-1, membrane-bound isoform (Homo sapiens) (UniProt Q02297); assay: NRG1 binders on small-molecule microarrays, primary screen, psychiatric disease protein project, biochemical, small-molecule microarray, fluorescence 635/667 (AID 1075); settings: NRG1 binding, 635 nm fluorescence, higher = more signal;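 note: score combines 667 nm spot fluorescence with signal to noise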
Chain of Pro-neuregulin-1, membrane-bound isoform (Homo sapiens) (Q02297 whole entry, looked up, the tested form may be a part, canonical isoform): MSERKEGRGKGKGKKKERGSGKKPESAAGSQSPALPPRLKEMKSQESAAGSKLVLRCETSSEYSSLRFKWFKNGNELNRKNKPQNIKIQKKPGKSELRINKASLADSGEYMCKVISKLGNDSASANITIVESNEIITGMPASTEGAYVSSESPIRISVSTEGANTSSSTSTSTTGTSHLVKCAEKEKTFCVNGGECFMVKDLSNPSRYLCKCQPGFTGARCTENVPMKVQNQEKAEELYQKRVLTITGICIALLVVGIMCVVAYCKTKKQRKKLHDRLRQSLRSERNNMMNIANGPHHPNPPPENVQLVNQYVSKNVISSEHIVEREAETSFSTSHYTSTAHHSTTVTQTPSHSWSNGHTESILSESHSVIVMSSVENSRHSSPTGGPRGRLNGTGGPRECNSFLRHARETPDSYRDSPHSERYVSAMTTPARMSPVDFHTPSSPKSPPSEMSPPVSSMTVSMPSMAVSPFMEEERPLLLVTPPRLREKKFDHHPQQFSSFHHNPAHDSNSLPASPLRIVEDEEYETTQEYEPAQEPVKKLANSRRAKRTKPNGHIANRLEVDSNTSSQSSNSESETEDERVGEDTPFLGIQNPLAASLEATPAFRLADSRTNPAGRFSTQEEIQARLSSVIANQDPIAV

[7] = system: Neuregulin-1 EGF-like domain; assay: binders of neuregulin-1 EGF-like domain, primary screen, biochemical, small-molecule microarray, 635 nm fluorescence (AID 1081); settings: small-molecule microarray binding, higher = more signal;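 note: binding of the protein to compounds printed on small-molecule microarray slides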
[8] = FRG1 promoter luciferase signal modulators, primary screen, FRG1 inhibition for FSHD, cell-based, C2C12 myotubes, firefly/Renilla luciferase, luminescence (AID 1084); settings: higher = more signal, called active from +8 up or from −8 down
[9] = binders of probe aFST on microarray, primary screen, stem cell growth factor project, biochemical, small-molecule microarray, fluorescence 635/667 (AID 1086); settings: higher = more signal;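 note: score merges 667 nm fluorescence with signal-to-noise of each printed compound spot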
[10] = binders of probe aHhip on microarray, primary screen, stem cell growth factor project, biochemical, small-molecule microarray, fluorescence 635/667 (AID 1087); settings: higher = more signal;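 note: score merges spot fluorescence at 667nm with spot signal to noise ratio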

Structure (SMILES)	composite z-score [1]	composite z-score [2]	composite z-score [3]	composite z-score [4]	composite z-score [5]	composite z-score [6]	composite z-score [7]	z-score [8]	composite z-score [9]	composite z-score [10]
COCCCNC(=O)[C@@]1(C)c2ccccc2C(=O)N(Cc2ccc(OC(F)(F)F)cc2)[C@H]1c1ccc(CO)cc1	0.729	-0.255	-0.116	-0.0476	-0.505	0.785	1.45	-2.6 (inactive)	0.153	0.213
C=C(COC)/C(=C/C[C@H](OC(=O)c1ccncc1)c1ccc(CO)o1)c1cc(C(=O)OC)ccc1OC	-0.393	0.649	0.0026	0.905	0.614	0.407	0.716	0.0676 (inactive)	0.404	-0.123
CO[C@H]1O[C@H](CO)[C@@H](OC(=O)Nc2ccc(C#N)cc2)[C@H](OC(=O)c2cc3ccccc3[nH]2)[C@H]1OC(=O)c1cc2ccccc2[nH]1	0.0407	1.3	0.062	1.16	1.04	1.75	1.24	-1.79 (inactive)	0.462	-0.0645
O=C1[C@H]2[C@H]3[C@H](O)[C@H](O)CC(=NOCc4ccccc4)[C@@H]3CC[C@H]2C(=O)N1Cc1ccccc1	-0.226	0.304	-0.125	0.264	0.758	-0.0975	0.272	0.341 (inactive)	0.281	-0.0672
N#Cc1ccc(NN2C(C(O)c3cccc4ccccc34)C=CC3C(=O)N(c4ccccc4)C(=O)C32)cc1 (stereo not given)	-0.0622	-0.182	0.158	0.829	1.65	1.63	1.21	0.025 (inactive)	0.889	0.0695
O=C1[C@H]2[C@H]3[C@H](O)[C@H](O)CC(=NOC[C@@H](O)COCc4ccco4)[C@@H]3CC[C@H]2C(=O)N1c1ccc(F)cc1F	-0.469	1.4	-0.128	0.138	0.21	-0.592	-0.574	-0.24 (inactive)	-0.128	0.177
O=C1[C@H]2[C@H]3[C@H](O)[C@H](O)CC(=NO[C@@H]4O[C@H](CO)[C@@H](O)[C@H](O)[C@H]4O)[C@@H]3CC[C@H]2C(=O)N1c1ccc(F)cc1F	-0.383	1.17	-0.125	0.442	0.482	-0.141	0.386	1.06 (inactive)	0.0076	0.2
COCCOC(=O)N1C(=O)[C@@]2(c3ccccc31)[C@H](C(N)=O)[C@H]1C(=O)O[C@H](c3ccccc3)[C@H](c3ccccc3)N1[C@@H]2c1ccccc1OCCO	0.0407	1.67	0.147	0.937	0.899	1.42	1.11	-0.732 (inactive)	0.521	0.234
CCOC(=O)NN=C1C[C@@H](O)[C@@H](O)[C@@H]2[C@@H]3C(=O)N(C4CCCCC4)C(=O)[C@@H]3CC[C@H]12	-0.242	0.459	-0.067	0.267	0.932	0.215	0.444	0.228 (inactive)	0.142	-0.0994
C[N+](C)(C)CCCCCCNC(=O)[C@@H]1C[C@@H]2C(=O)N3CCC[C@H]3C(=O)N2[C@@H]1c1cccc(OCCO)c1	-0.0041	0.669	-0.169	-0.239	-0.337	0.747	1.35	5.01 (inactive)	-0.128	-0.48
COCCCNC(=O)[C@@]1(CCS(=O)(=O)c2ccccc2)N=C(c2ccc(OCCCO)cc2)O[C@H]1c1ccccc1	0.958	1.5	0.378	1.18	0.674	1.25	1.31	-1.23 (inactive)	0.56	2.04
CC(=O)OC[C@H]1O[C@@H](ON=C[C@@H](C)[C@H](OCc2ccccc2)C(C)C)[C@H](OC(C)=O)[C@@H](OC(C)=O)[C@@H]1OC(C)=O	-0.624	1.69	-0.0959	0.372	0.55	-0.927	-1.19	-0.703 (inactive)	0.304	-0.134
C=CC[C@]1(C(=O)NCc2ccccc2)N=C(c2ccc(OCCCO)cc2)O[C@H]1c1ccccc1	0.674	1.1	-0.0131	-0.439	0.007	1.51	1.26	-0.97 (inactive)	0.991	-0.0645
CO[C@H]1COC(=O)[C@H](C)COC(=O)CC=C[C@@H](C)[C@H](OC)COC(=O)CC=C[C@@H]1C	-0.654	0.682	-0.226	-0.0247	-0.217	-0.481	-0.311	0.847 (inactive)	-0.08	0.0854
COCCOC(=O)N1C(=O)[C@@]2(c3cc(C#Cc4ccc(OC)cc4)ccc31)[C@H](C(=O)N1CCN(c3ncccn3)CC1)[C@H]1C(=O)O[C@H](c3ccccc3)[C@H](c3ccccc3)N1[C@@H]2c1ccc(OCCO)cc1	0.367	-0.473	-0.006	0.3	1.35	0.458	0.703	0.726 (inactive)	0.383	0.28
O=C1C[C@@H](O)[C@@H](O)[C@@H]2[C@@H]3C(=O)N(c4ccc(F)cc4F)C(=O)[C@@H]3CC[C@@H]12	-0.416	0.267	-0.122	0.315	0.627	0.0489	0.823	0.25 (inactive)	0.153	0.144
COC(=O)C1=C(C)N(Cc2ccccc2)[C@]23O[C@](C(=O)OC)(C(=O)N2[C@@H]1c1ccccc1)[C@H]1CCOC(=O)[C@H]13	-0.602	0.601	-0.0956	0.649	0.783	-0.146	0.815	-0.203 (inactive)	0.0592	-0.0645
CC(C)[Si]1(C(C)C)O[C@@H](c2ccccc2)c2cc(C3CC3)nc(-c3ccccc3)c21	-0.324	-0.598	-0.0494	-0.0526	0.0397	-0.234	-0.717	0.178 (inactive)	-0.0973	0.0274
C[C@@H]1CC[C@H]2C(=O)O[C@H](COc3ccc(C(C)(C)C)cc3)CN2[C@H]1c1ccc(Br)cc1	-0.417	-0.16	-0.026	-0.0359	0.111	0.536	-0.414	0.414 (inactive)	-0.0273	-0.0296
COCCOC(=O)N1C(=O)[C@@]2(c3cc(C#CC4(O)CCCCCC4)ccc31)[C@H](C(=O)N1CCN(c3ncccn3)CC1)[C@H]1C(=O)O[C@H](c3ccccc3)[C@H](c3ccccc3)N1[C@@H]2c1ccc(OCCO)cc1	-0.266	0.318	0.192	0.727	1.24	0.939	1.33	0.401 (inactive)	0.517	0.107
CO[C@@H]1COC(=O)CC=C[C@@H](C)[C@@H]2C=C[C@H](O)[C@@H](COC(=O)[C@H](C)NC(=O)CC=C[C@H]1C)O2	-0.556	0.977	-0.15	0.321	0.268	-0.497	0.849	0.361 (inactive)	0.277	0.351
CO[C@H]1COC(=O)[C@H](C)NC(=O)[C@@H](C)COC(=O)CC=C[C@@H]1C	-0.618	1.06	-0.116	0.409	-0.0804	-0.194	0.547	-0.599 (inactive)	0.0356	-0.434
C=CCOC(=O)[C@H]1[C@@H]2C(=O)O[C@@H](c3ccccc3)[C@@H](c3ccccc3)N2[C@@H](c2ccc(OCCOC(=O)[C@H]3C[C@H]4C(=O)N[C@@H](Cc5ccccc5)C(=O)N4[C@H]3c3ccc(O)cc3)cc2)[C@]12C(=O)Nc1ccccc12	-0.298	0.0087	-0.0692	0.349	0.355	0.188	1.29	0.458 (inactive)	0.276	-0.109
CCCCC(=C=CC[C@H](O)c1ccccc1OCCO)C[C@H](O)COCc1ccccc1	-0.0094	0.273	-0.12	-0.249	-0.673	0.716	0.554	-1.01 (inactive)	0.324	-0.0296
Cc1cc2c(nc1C)CCCN2CC(O)CN1CCN(C)CC1 (stereo not given)	0.499	0.382	0.0138	0.575	0.273	0.462	0.346	-0.323 (inactive)	0.758	0.744
COCCOC(=O)N1C(=O)[C@@]2(c3cc(C#Cc4ccc(OC)cc4)ccc31)[C@H](c1ccc(O)cc1)N1[C@H](c3ccccc3)[C@H](c3ccccc3)OC(=O)[C@H]1[C@@H]2C(N)=O	-0.513	0.258	-0.031	0.602	1.35	1.17	1.26	0.497 (inactive)	0.674	0.291
C[C@@H](c1ccccc1)N1C(=O)[C@H]2[C@H]3[C@H](O)[C@H](O)CC(=NOC[C@@H](O)COCc4ccco4)[C@@H]3CC[C@H]2C1=O	0.193	0.068	-0.159	-0.141	-1.02	-0.717	-0.647	-0.0058 (inactive)	0.0275	-0.137
